sdo1 growth = compounds rescuing growth of sdo1-depleted yeast, bone marrow failure model; S. cerevisiae sdo1-depleted JHY4D growth rescue, OD600 30 h; active compounds read high; pdr5 snq2 efflux-pump mutant strain; z-score at 10 µM; 140,000 tested, 0.21% active; AID 817;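 active = z-score above 3 at both the 24 hr and the 30 hr optical density reads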;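 also: z-score against mean and SD of all compound wells on the same plate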
PLK1 kinase inh = inhibitors of human PLK1 kinase; P53350; recombinant PLK1 kinase, TR-FRET peptide phosphorylation; inhibition, % at 10 µM; 97,000 tested, 0.53% active; AID 619;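 active = inhibition of 50% or more in the single-concentration screen; inactive = inhibition below 50%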;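 also: 0% = DMSO max control and 100% = H-89 dihydrochloride min control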
Target sequence (P53350 whole entry, looked up): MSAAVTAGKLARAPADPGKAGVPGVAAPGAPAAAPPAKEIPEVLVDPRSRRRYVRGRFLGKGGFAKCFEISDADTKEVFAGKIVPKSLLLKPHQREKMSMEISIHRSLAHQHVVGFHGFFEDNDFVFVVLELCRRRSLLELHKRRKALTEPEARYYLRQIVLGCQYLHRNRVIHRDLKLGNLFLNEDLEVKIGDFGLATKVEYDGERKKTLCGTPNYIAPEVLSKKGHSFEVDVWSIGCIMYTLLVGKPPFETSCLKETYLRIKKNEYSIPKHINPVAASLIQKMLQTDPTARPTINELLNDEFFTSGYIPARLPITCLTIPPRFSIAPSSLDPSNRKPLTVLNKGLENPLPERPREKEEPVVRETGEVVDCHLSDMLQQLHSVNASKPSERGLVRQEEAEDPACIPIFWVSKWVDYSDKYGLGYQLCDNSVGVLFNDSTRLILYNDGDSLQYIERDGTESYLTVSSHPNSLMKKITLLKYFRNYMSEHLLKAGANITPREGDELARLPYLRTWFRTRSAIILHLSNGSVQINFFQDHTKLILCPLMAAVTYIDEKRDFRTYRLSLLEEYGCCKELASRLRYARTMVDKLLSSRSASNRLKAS
Plk1 PBD FP = Plk1 (human) PBD binding inhibition. Plk1 PBD phosphopeptide binding, fluorescence polarization. inhibition, %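 (tested at about 20 µM)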. P53350. 97,000 tested, 0.13% active; in the data active = inhibition above about 34%, passing the limit was not always enough
Cav32 inh = inhibitors of human Cav3.2 T-type calcium channel | O95180 | Cav3.2-expressing cells, Fluo-4 calcium fluorescence FDSS; active compounds read low | B-score at 10 µM | 100,000 tested, 4% active;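 active = single-dose well whose peak fluorescence ratio is a statistical outlier from its plate by either plate-standardised score or position-corrected B-score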
DAT uptake mod = human DAT dopamine uptake with cocaine, either direction; LLC-PK1 hDAT cells, [14C]-dopamine uptake with cocaine IC80; actives deviate in either direction; 110,000 tested, 1.3% active; AID 449768; Q01959; B-score at 10 µM;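 active = Z score or B-score, a plate-position-corrected score, falls beyond the plate's 99.7% confidence bounds, in either direction; inactive = both scores lie inside the 99.7% bounds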;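 also: scored against the spread of the other compound wells on the same plate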
Pyk2 oligo antag = Pyk2 (human) oligomerization antagonism; z-score (the deposit names both 25 µM and 10 µM); Q293 cells, Pyk2 FERM NanoBiT luminescence; active compounds read low; 99,000 tested, 0.83% active;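 active = Z-score of -3 or lower, scaled per plate to the spread of control and sample wells; inactive = z-score above -3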;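 also: negative z-score means lost luminescence so less FERM oligomerization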
PLK1 confirm = PLK1 (human) kinase inhibition, confirmed; shares compounds with PLK1 kinase inh; recombinant PLK1 kinase, TR-FRET peptide phosphorylation; inhibition, % at 10 µM; 210 tested, 20% active; AID 744;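 active = inhibition at or above 50% in each of two repeat confirmation tests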;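 also: 0% = DMSO max control and 100% = H-89 kinase-blocked min control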
Plk1 interf = Plk1 assay compound interference counter-screen hit; AID 756; Plk1 TR-FRET assay interference, compound added post-reaction; inhibition (interference), % at 10 µM; 210 tested, under 10 active; shares compounds with PLK1 kinase inh;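 active = both duplicate runs show 50% or greater inhibition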;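 also: 0% = DMSO max control and 100% = H-89 min control inhibited reaction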
Redox H2O2 DR = generates H2O2 by redox cycling, flagging false Plk1 PBD hits; shares compounds with Plk1 PBD FP; EC50, µM; redox cycling H2O2 generation, DTT, counter-screen; 120 tested, under 10 active; call rule not given here
The depositor's hits bear a star; / = not tested or not shown. In the library only some 4.7% were active in any assay of this set; here they are far more common.

SMILES	sdo1 growth	PLK1 kinase inh	Plk1 PBD FP	Cav32 inh	DAT uptake mod	Pyk2 oligo antag	Redox H2O2 DR	others
CCOC(=O)N1CCN(c2c(N3CCc4ccccc43)c(=O)c2=O)CC1	-0.23	77*	-29	/	-0.31	/	/	PLK1 confirm=-1;Plk1 interf=-51
CCOc1ccc(CCNC(=O)Cn2cccc2C(=O)c2ccccc2C)cc1OCC	-0.22	/	/	/	/	0.38	/
Cc1nc2ccc(NC(=O)c3cccs3)cc2c(=O)n1Cc1ccc(Cl)cc1	-2.3	123*	-18	-2.5	0.024	0.83	/	PLK1 confirm=-1;Plk1 interf=-49
O=C(CSCc1ccc(F)cc1)N1CCOCC1	1.4	115*	28	0.25	-1.1	0.4	/	PLK1 confirm=-7;Plk1 interf=-52
Cc1c(/C=N/NC(=O)CNc2ccccc2)c2ccccn2c1C(=O)c1ccc(Cl)cc1	-1.6	/	/	/	/	/	/
CCNC(=O)NC(=O)C(C)OC(=O)c1cccnc1SC (stereo not given)	/	-3	51*	-0.13	-0.0033	0.21	>50
CC(=O)Nc1ccccc1NC(=O)c1cccc2ccccc12	1.2	/	/	/	/	/	/
COc1ccc2c(c1OC)C(=O)OC2CC(=O)O (stereo not given)	0.11	-10	40*	-1.1	-0.23	0.77	>50
CC(C)N(Cc1cc2ccccc2[nH]c1=O)C(=O)c1cccnc1	0.65	-9	35*	-0.74	0.0018	-1.1	>50
O=C(NC(NC(=S)Nc1ccc(Cl)cc1Cl)C(Cl)(Cl)Cl)c1cccc([N+](=O)[O-])c1 (stereo not given)	-0.39	-2	56*	-4.9*	-1.2	0.76	>50
Cc1ccccc1-c1nc(CS(=O)CC(=O)NCc2ccccc2)c(C)o1 (stereo not given)	-0.83	79*	-6	-0.93	0.72	/	/	PLK1 confirm=-17;Plk1 interf=-54
COc1ccc(C2=CC(=O)CCC2)cc1	/	/	/	1.2	0.047	/	/
Cn1c(=O)c2c(ncn2CCCc2ccccc2)n(C)c1=O	1.2	-11	51*	0.76	0.037	-0.27	>50
CC(C)N(c1ccccc1)c1ccc(NC(=O)COC(=O)CCN2C(=O)c3cccc([N+](=O)[O-])c3C2=O)cc1	-0.17	/	/	/	/	/	/
COc1cc(OC)cc(C(=O)NCCCN2CCOCC2)c1	0.15	-9	53*	0.37	-0.15	1.4	>50
O=C(COc1ccccc1)Nc1ccc(S(=O)(=O)N2CCOCC2)cc1	-0.56	-6	40*	-0.46	0.47	-0.76	>50
CCOC(=O)c1c(-c2ccncc2)csc1N	0.65	70*	7	0.13	0.81	-0.14	/	PLK1 confirm=66*;Plk1 interf=-49
O=C(COC(=O)/C=C/c1ccc(F)cc1)Nc1ccccc1-c1ccccc1	-0.68	/	/	/	/	/	/
CC(C)Nc1nnc(SCC(=O)c2c(N)n(Cc3ccccc3)c(=O)n(C)c2=O)s1	-0.12	0	45*	/	-0.18	0.46	>50
O=C1Nc2ccc([N+](=O)[O-])cc2C1(O)N1CCCCC1 (stereo not given)	0.65	-14	57*	0.53	-0.95	-0.71	>50
CCOC(=O)c1c2c(n(C)c1C)C(=O)C(=O)c1ccc(Br)cc1-2	/	-5	116*	0.35	-0.5	-3.5*	0.61*
Cc1cc(C)cc(OCC(=O)NNC(=O)CN2C(=O)c3ccccc3C2=O)c1	1.7	/	/	/	/	/	/
COCCn1c(SCc2cc(C(C)=O)ccc2OC)nc2cc(Cl)ccc2c1=O	-1.1	/	/	/	/	/	/
Cc1cc(C)nc(NC(=NCCc2c[nH]c3ccccc23)NC(=O)Nc2cccc([N+](=O)[O-])c2)n1	-0.63	/	/	/	/	/	/
CC(C)NC(=O)CC(c1ccccc1)c1cc(Br)ccc1O (stereo not given)	-1.1	3	-12	-3.3	-2.3	-0.21	/
SMILES	sdo1 growth	PLK1 kinase inh	Plk1 PBD FP	Cav32 inh	DAT uptake mod	Pyk2 oligo antag	Redox H2O2 DR	others
CCCSc1nc(N2CCOCC2)c2c(c1C#N)CCCC2	-1.1	-14	51*	-6.6*	0.61	-1.3	>50
COc1ccccc1-n1cnnc1SCC(=O)c1cc(C)n(Cc2cccs2)c1C	-0.66	-7	4	-2.7	0.085	0.96	/
Cc1ccc(OCCn2c(CCCO)nc3ccccc32)cc1	-0.67	5	16	-3.4	-0.82	0.32	/
COc1ccc2o/c(=N/NC(=S)Nc3ccccc3)c(C(N)=O)cc2c1	0.13	/	/	/	/	/	/
COC(=O)c1sc2nc[nH]c(=O)c2c1C	-0.18	74*	12	/	/	0.25	/	PLK1 confirm=71*;Plk1 interf=-49
CCOC(=O)c1ccc(NC(=O)COC(=O)c2cccc(Oc3ccccc3)c2)cc1	0.15	/	/	/	/	/	/
CC1CN(C2CC(C)(C)NC(C)(C)C2)CCC1=O (stereo not given)	-0.31	0	53*	0.12	/	0.63	>50
Cc1cc([N+](=O)[O-])cnc1Sc1nccn1C	0.45	/	/	/	/	/	/
CCc1cccc(OCC(=O)Nc2ccc(S(=O)(=O)Nc3onc(C)c3C)cc2)c1	-0.39	75*	-20	/	/	/	/	PLK1 confirm=-2;Plk1 interf=-60
CC(C)OC(=O)C1C2C=CC3(CN(C(C)c4ccc(Br)cc4)C(=O)C13)O2 (stereo not given)	-0.93	74*	-11	0.035	-0.46	/	/	PLK1 confirm=-12;Plk1 interf=-46
Cc1nc(Cl)c2c(n1)NC1=C(O2)C(=O)CCC1	1.4	/	/	/	/	/	/
CN1CCN(CCCNC(=O)c2cn(C)c3ccc(S(=O)(=O)N(C)C)cc3c2=O)CC1	-0.68	-13	-7	-0.29	-0.29	/	/
O=C(c1ccc(F)cc1)N1CCN(c2cc(=O)[nH]nc2-c2ccccc2)CC1	0.84	125*	-11	0.21	0.48	-0.91	/	PLK1 confirm=-12;Plk1 interf=-53
O=S(=O)(/N=C(/Nc1ccc(F)cc1F)c1ccccc1)c1ccccc1	-1.4	/	/	/	/	/	/
CCc1nn2cc(C(=O)c3cc(Cl)ccc3O)cnc2c1-c1ccc(F)cc1	-1.6	/	/	/	/	/	/
COc1ccccc1C(=O)N/N=C(\C)c1ccc(NC(=O)C2CC2)cc1	0.3	/	/	/	/	/	/
COc1ccc(Oc2ccccc2C=O)cc1	0.81	-15	-18	1.1	0.02	1.7	/
O=C(CN(C(=O)CNC(=O)c1ccco1)c1ccc2c(c1)OCO2)NC1CCCCC1	0.38	-5	-7	-1.4	0.6	-0.74	/
CCn1ccc(C(=O)Nc2ccc(N(C)C(C)=O)cc2)n1	0.39	-4	52*	0.019	0.081	0.4	>50
CCc1noc(C)c1C(=O)N1CCOCC1	0.58	-5	41*	0.24	-1.5	0.15	>50
CC1=CC(C)(C)N(C(=O)CN2C(=O)c3ccccc3C2=O)c2ccccc21	-1.2	-19	-14	-1.4	0.8	-1.1	/

Screening results (PubChem BioAssay)
